Source: PubChem BioAssay (NCI)
About 79,000 compounds went through this panel and 15% of them were active in at least one assay; those are over-represented in the sample as a whole. Calls of active or inactive are those of the source. Cut-off read from the data, not from the text of the source: active = growth inhibition above about 70%; inactive = the rest.

Key:
[1] = NCI Yeast Anticancer Drug Screen. Data for the rad52 strain (AID 147);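 note: 0% = growth of vehicle-treated control cultures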; details: S. cerevisiae rad52 mutant growth inhibition, active compounds read high
Method in brief: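 Compounds are applied to a genetically defined yeast strain lacking normal DNA damage repair, and inhibition of growth is expressed relative to cultures given vehicle only.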

[2] = NCI Yeast Anticancer Drug Screen. Data for the wt1 strain (AID 149);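 note: 0% = growth of vehicle-treated wt1 cultures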; details: S. cerevisiae wt1 strain (SPY 50644) growth inhibition, active compounds read high
Method in brief: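 Using yeast strain wt1, compound-induced growth inhibition was determined against vehicle-treated cultures.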

[3] = NCI Yeast Anticancer Drug Screen. Data for the rad50EPP+ strain (AID 151);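 note: 0% = growth of vehicle-treated control cultures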; details: S. cerevisiae rad50 mutant strain, active compounds read high
Method in brief: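 Compounds were applied to the rad50EPP+ yeast strain, which bears a defined DNA repair alteration, and growth inhibition was determined relative to vehicle-treated cultures.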

[4] = NCI Yeast Anticancer Drug Screen. Data for the mgt1 strain (AID 153); details: S. cerevisiae mgt1 mutant growth inhibition, active compounds read high
Method in brief: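 Strain: mgt1 yeast, one of a set carrying defined DNA damage repair or cell cycle control alterations. Compound-treated growth compared with vehicle.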

[5] = NCI Yeast Anticancer Drug Screen. Data for the rad50 strain (AID 155);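 note: 0% = growth of vehicle-only cultures of the same strain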; details: S. cerevisiae rad50 strain growth inhibition, active compounds read high
Method in brief: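 Relative growth inhibition (compound vs vehicle) was measured in yeast with a defined repair-gene alteration.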

[6] = NCI Yeast Anticancer Drug Screen. Data for the mec2-1 strain (AID 157); details: S. cerevisiae mec2-1 strain, active compounds read high
Method in brief: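 Strain: mec2-1 (DNA repair/cell cycle alteration). Compound exposure, then growth measured; inhibition expressed relative to vehicle.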

[7] = NCI Yeast Anticancer Drug Screen. Data for the rad14 strain (AID 159);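 note: 0% = growth of vehicle-treated control cultures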; details: S. cerevisiae rad14 strain growth inhibition, active compounds read high
Method in brief: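 Screen for anticancer potential: a yeast strain altered in DNA damage repair is grown with compound, and reduced growth is quantified against vehicle controls.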

[8] = NCI Yeast Anticancer Drug Screen. Data for the sgs1 mgt1 strain (AID 161);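 note: 0% = growth of cultures given vehicle only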; details: S. cerevisiae sgs1 mgt1 strain, active compounds read high
Method in brief: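 Mutant yeast exposed to compound; growth scored against vehicle-only wells.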

[9] = NCI Yeast Anticancer Drug Screen. Data for the CLN2oe strain (AID 163);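 note: 0% = growth of vehicle-only control cultures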; details: S. cerevisiae CLN2oe strain, active compounds read high
Method in brief: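 Growth of a genetically modified yeast strain is measured after compound exposure and compared with cultures given vehicle alone.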

[10] = NCI Yeast Anticancer Drug Screen. Data for the cln2 rad14 strain (AID 165);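 note: 0% = growth equal to vehicle treated cultures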; details: S. cerevisiae cln2 rad14 strain, active compounds read high
Method in brief: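 Compounds are applied to the cln2 rad14 yeast strain, and growth is then compared with that of vehicle-treated cultures to give inhibition.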

[11] = NCI Yeast Anticancer Drug Screen. Data for the bub3 strain (AID 167); details: S. cerevisiae bub3 mutant strain, active compounds read high
Method in brief: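 Screening used yeast with an engineered genetic alteration affecting cell cycle control. Compound-exposed cultures were compared with vehicle cultures, and reduced growth was taken as inhibition.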

[12] = NCI Yeast Anticancer Drug Screen. Data for the wt2 strain (AID 169);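 note: 0% = growth of vehicle-treated yeast cultures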; details: S. cerevisiae wt2 strain growth inhibition, active compounds read high
Method in brief: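 This strain belongs to a panel of yeast strains with defined genetic alterations in DNA damage repair or cell cycle control. Compounds are applied, and growth inhibition is measured against vehicle-treated cultures.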

[13] = NCI Yeast Anticancer Drug Screen. Data for the mlh1 strain (AID 171);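 note: 0% = growth of vehicle-treated control cultures of the same strain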; details: S. cerevisiae mlh1 strain growth inhibition, active compounds read high
Method in brief: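 Growth of the mutant yeast strain after compound exposure, expressed as inhibition relative to vehicle-only controls.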

[14] = NCI Yeast Anticancer Drug Screen. Data for the mlh1 rad18 strain (AID 175); details: S. cerevisiae mlh1 rad18 strain growth inhibition, active compounds read high
Method in brief: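 Read-out is yeast growth inhibition, calculated against vehicle-only controls. The compound was applied to a strain engineered with DNA damage repair alterations.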

[15] = NCI Yeast Anticancer Drug Screen. Data for the rad18 strain (AID 177); details: S. cerevisiae rad18 mutant growth inhibition, active compounds read high
Method in brief: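 Growth of the mutant yeast strain after compound exposure, normalised to vehicle-only cultures.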

[16] = at 5.0 µM (retest, dose inferred, filed as 0.5)
[17] = at 50.0 µM (retest, dose inferred, filed as 5.0)

Measured: growth inhibition

COP(=O)(OC)/C(=C\C1=CN(C(c2ccccc2)(c2ccccc2)c2ccccc2)CN1)NC=O
inactive: [1]; at 1.2 µM -12% | [1]; at 3.7 µM -15% | [1]; at 11.0 µM -11% | [1]; at 33.0 µM 59% | [2]; at 1.2 µM 12% | [2]; at 3.7 µM 3% | [2]; at 11.0 µM 5% | [2]; at 33.0 µM 54% | [3]; at 1.2 µM 2% | [3]; at 3.7 µM 10% | [4]; at 1.2 µM 6% | [4]; at 3.7 µM -3% | [4]; at 11.0 µM 11% | [4]; at 33.0 µM 67% | [5]; at 1.2 µM -14% | [5]; at 3.7 µM -32% | [5]; [16] 2% | [5]; at 11.0 µM -17% | [5]; [17] -15% | [6]; at 1.2 µM 34% | [6]; at 3.7 µM 13% | [6]; [16] -10% | [6]; at 11.0 µM 30% | [6]; at 33.0 µM 68% | [6]; [17] -4% | [7]; at 1.2 µM 4% | [7]; at 3.7 µM -1% | [7]; at 11.0 µM -5% | [7]; at 33.0 µM 65% | [8]; [16] -9% | [8]; [17] 0% | [9]; at 1.2 µM 3% | [9]; at 3.7 µM 8% | [9]; at 11.0 µM -8% | [9]; at 33.0 µM 25% | [10]; [16] 3% | [10]; [17] 7% | [11]; at 1.2 µM -27% | [11]; at 3.7 µM -41% | [11]; [16] -7% | [11]; at 11.0 µM -41% | [11]; at 33.0 µM 33% | [11]; [17] 2% | [12]; at 1.2 µM -10% | [12]; at 3.7 µM -13% | [12]; at 11.0 µM -6% | [12]; at 33.0 µM 34% | [13]; at 1.2 µM 1% | [13]; at 3.7 µM -13% | [13]; at 11.0 µM -8% | [14]; [16] -22% | [14]; [17] -8% | [15]; at 1.2 µM -7% | [15]; at 3.7 µM -18% | [15]; at 11.0 µM -13% | [15]; at 33.0 µM 40%
active: [1]; at 100.0 µM 96% | [2]; at 100.0 µM 96% | [3]; at 11.0 µM 73% | [3]; at 33.0 µM 96% | [3]; at 100.0 µM 97% | [4]; at 100.0 µM 96% | [5]; at 33.0 µM 73% | [5]; at 50.0 µM 98% | [5]; at 100.0 µM 96% | [6]; at 50.0 µM 98.3% | [6]; at 100.0 µM 97% | [7]; at 100.0 µM 96% | [8]; at 50.0 µM 98.3% | [9]; at 100.0 µM 95% | [10]; at 50.0 µM 95.2% | [11]; at 50.0 µM 96.2% | [11]; at 100.0 µM 94% | [12]; at 100.0 µM 96% | [13]; at 33.0 µM 71% | [13]; at 100.0 µM 96% | [14]; at 50.0 µM 97% | [15]; at 100.0 µM 95%
